In PubChem BioAssay (EPA / NIEHS):
Activity calls are given as the source filed them. The calls were made as follows: active = hit-call score of the fitted dose curve at least 0.9, where 1 is the maximum; inactive = score below 0.9.

Assays:
[1] = ATG_GRE_CIS: Attagene CIS-FACTORIAL HepG2 Assay for human Glucocorticoid Response Elements (GRE) (AID 2282947); conditions: HepG2 GRE cis-reporter, Attagene multiplex mRNA; actives raise or lower the signal
Method in brief: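 Transiently transfected HepG2 cells carrying GRE cis-reporter units (endogenous TF activity) dosed 24 h; reporter mRNA quantified by RT-PCR, 6-FAM labelling, HpaI digestion and capillary electrophoresis. Bidirectional fit versus DMSO baseline.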

[2] = ATG_ISRE_CIS: Attagene CIS-FACTORIAL HepG2 Assay for human Interferon Regulatory Factor 1 (IRF1) binding to an Interferon-Stimulated Response Element (ISRE) (AID 2282948); conditions: HepG2 ISRE cis-reporter (Attagene), mRNA transcription readout; actives raise or lower the signal
Method in brief: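 Transiently transfected HepG2 cells carrying cis-element reporter units, dosed 24 hours. Reporter mRNA quantified by RT-PCR, fluorescent primer extension, HpaI digestion and capillary electrophoresis. Bidirectional fitting relative to DMSO.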

[3] = ATG_M_32_CIS: Attagene CIS-FACTORIAL HepG2 Assay for M32 Transcription Factor (Internal Marker) (AID 2282949); conditions: HepG2 Attagene cis-factorial M32 reporter, mRNA; actives raise or lower the signal;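 also: background control marker of the multiplexed CIS panel rather than a real target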
Method in brief: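 HepG2 cells transiently transfected with multiplexed cis-regulated reporter units, dosed 24 h. Reporter mRNA quantified by RT-PCR, 6-FAM labelling, HpaI digestion and capillary electrophoresis; bidirectional fit vs DMSO.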

[4] = ATG_M_06_CIS: Attagene CIS-FACTORIAL HepG2 Assay for M06 Transcription Factor (Internal Marker) (AID 2282950); conditions: HepG2 Attagene CIS-FACTORIAL M06 internal marker reporter; actives raise or lower the signal
Method in brief: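 Terse: HepG2, transient MRTU transfection (FuGene 6), 24 h dosing; total RNA, oligo(dT) RT, PCR, FAM label, HpaI cut, capillary electrophoresis; bidirectional fit vs DMSO baseline; background-control endpoint.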

[5] = biological target: Hepatocyte nuclear factor 6 (Homo sapiens) (UniProt Q9UBC0); assay: ATG_HNF6_CIS: Attagene CIS-FACTORIAL HepG2 Assay for human Hepatocyte Nuclear Factor 6 (HNF6) (AID 2282952); conditions: HepG2 Attagene cis-factorial HNF6 reporter transcription; actives raise or lower the signal
Hepatocyte nuclear factor 6 (Homo sapiens), sequence (Q9UBC0 whole entry, looked up, the tested form may be a part): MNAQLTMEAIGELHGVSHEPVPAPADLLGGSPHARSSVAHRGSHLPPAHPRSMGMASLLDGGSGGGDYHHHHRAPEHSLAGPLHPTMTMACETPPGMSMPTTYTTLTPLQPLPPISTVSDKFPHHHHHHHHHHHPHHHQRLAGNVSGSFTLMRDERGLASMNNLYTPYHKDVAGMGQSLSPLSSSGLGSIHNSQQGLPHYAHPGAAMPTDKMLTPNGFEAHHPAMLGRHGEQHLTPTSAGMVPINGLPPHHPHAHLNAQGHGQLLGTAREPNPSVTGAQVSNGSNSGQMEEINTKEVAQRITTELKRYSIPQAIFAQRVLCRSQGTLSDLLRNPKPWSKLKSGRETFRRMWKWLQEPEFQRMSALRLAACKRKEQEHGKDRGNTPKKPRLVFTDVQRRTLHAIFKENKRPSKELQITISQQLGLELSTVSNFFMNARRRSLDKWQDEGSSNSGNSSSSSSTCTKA
Method in brief: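 Reporter mRNA induction or loss in HepG2 after 24 h exposure; transient cis-MRTU transfection; fragments quantified by capillary electrophoresis; bidirectional analysis, DMSO as negative control.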

[6] = ATG_MRE_CIS: Attagene CIS-FACTORIAL HepG2 Assay for human Metal Responsive Element (MRE) (AID 2282954); conditions: HepG2 MRE cis-reporter transcription, Attagene multiplex; actives raise or lower the signal
Method in brief: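 HepG2 cells transiently transfected with cis-element-driven reporter units; mRNA measured 24 h after dosing. Reporter transcripts quantified by RT-PCR, FAM labelling, HpaI digestion and capillary electrophoresis; bidirectional fit versus DMSO.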

[7] = ATG_PBREM_CIS: Attagene CIS-FACTORIAL HepG2 Assay for human Phenobarbital-responsive Enhancer Module (PBREM) (AID 2282955); conditions: HepG2 PBREM cis-reporter, Attagene multiplexed transcription; actives raise or lower the signal
Method in brief: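 Endogenous transcription factor activity was read from reporter transcripts in transiently transfected human HepG2 liver cells after 24 h dosing. RT-PCR products were fluorescently labelled, HpaI-cut and sized by capillary electrophoresis; activity fitted bidirectionally against DMSO baseline.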

[8] = biological target: Paired box protein Pax-6 (Homo sapiens) (UniProt P26367); assay: ATG_Pax6_CIS: Attagene CIS-FACTORIAL HepG2 Assay for human Paired Box 6 (PAX6) (AID 2282956); conditions: HepG2 CIS-FACTORIAL PAX6 reporter transcription, RNA readout; actives raise or lower the signal
Paired box protein Pax-6 (Homo sapiens), sequence (P26367 whole entry, looked up): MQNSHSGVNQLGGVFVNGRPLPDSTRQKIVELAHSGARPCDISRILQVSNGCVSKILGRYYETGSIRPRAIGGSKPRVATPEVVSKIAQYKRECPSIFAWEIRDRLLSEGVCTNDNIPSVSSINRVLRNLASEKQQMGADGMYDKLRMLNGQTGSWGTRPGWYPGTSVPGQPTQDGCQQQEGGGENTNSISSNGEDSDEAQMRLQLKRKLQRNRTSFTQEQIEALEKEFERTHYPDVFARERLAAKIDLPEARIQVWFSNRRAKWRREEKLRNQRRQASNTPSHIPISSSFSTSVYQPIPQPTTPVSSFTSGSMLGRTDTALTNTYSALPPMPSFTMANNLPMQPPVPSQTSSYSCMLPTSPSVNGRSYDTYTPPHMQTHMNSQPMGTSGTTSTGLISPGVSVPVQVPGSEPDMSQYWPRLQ
Method in brief: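 HepG2 cells transiently transfected with cis-promoter-driven multiplexed reporter units sensing endogenous transcription factor activity; 24 h chemical exposure. Reporter mRNA quantified by RT-PCR, 6-FAM labelling, HpaI digestion and capillary electrophoresis; bidirectional fit versus DMSO baseline.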

[9] = ATG_PXRE_CIS: Attagene CIS-FACTORIAL HepG2 Assay for human Pregnane X Receptor Element (PXRE) (AID 2282957); conditions: HepG2 Attagene CIS-FACTORIAL PXRE reporter, mRNA; actives raise or lower the signal
Method in brief: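 Transiently transfected HepG2 cells were dosed and incubated for 24 h. RNA was then isolated, DNase-treated, reverse-transcribed and reporter sequences amplified. Labeled, HpaI-digested fragments were quantified by capillary electrophoresis against DMSO.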

[10] = ATG_RORE_CIS: Attagene CIS-FACTORIAL HepG2 Assay for human RAR-related Orphan Receptor Element (RORE) (AID 2282959); conditions: HepG2 Attagene cis-factorial RORE reporter, mRNA; actives raise or lower the signal
Method in brief: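 RORE reporter transcripts reflecting endogenous factor activity were read after 24 h compound exposure of transfected HepG2 cells, using reverse transcription, PCR, fluorescent labelling and capillary electrophoresis sizing. Gain or loss fitted against DMSO.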

[11] = ATG_Sox_CIS: Attagene CIS-FACTORIAL HepG2 Assay for human SRY-box transcription factor (SOX) (AID 2282960); conditions: HepG2 Attagene cis-factorial SOX reporter, mRNA; actives raise or lower the signal
Method in brief: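 Reporter transcripts, measured by RT-PCR and capillary electrophoresis of labelled fragments, report endogenous SOX transcription factor activity. Transiently transfected human HepG2 cells receive chemical for 24 h; changes in either direction are fitted relative to DMSO.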

[12] = biological target: Transcription factor Sp1 (Homo sapiens) (UniProt P08047); assay: ATG_Sp1_CIS: Attagene CIS-FACTORIAL HepG2 Assay for human Specificity Protein 1 (Sp1) (AID 2282961); conditions: HepG2 Sp1 cis-reporter transcription, actives raise or lower the signal
Transcription factor Sp1 (Homo sapiens), sequence (P08047 whole entry, looked up): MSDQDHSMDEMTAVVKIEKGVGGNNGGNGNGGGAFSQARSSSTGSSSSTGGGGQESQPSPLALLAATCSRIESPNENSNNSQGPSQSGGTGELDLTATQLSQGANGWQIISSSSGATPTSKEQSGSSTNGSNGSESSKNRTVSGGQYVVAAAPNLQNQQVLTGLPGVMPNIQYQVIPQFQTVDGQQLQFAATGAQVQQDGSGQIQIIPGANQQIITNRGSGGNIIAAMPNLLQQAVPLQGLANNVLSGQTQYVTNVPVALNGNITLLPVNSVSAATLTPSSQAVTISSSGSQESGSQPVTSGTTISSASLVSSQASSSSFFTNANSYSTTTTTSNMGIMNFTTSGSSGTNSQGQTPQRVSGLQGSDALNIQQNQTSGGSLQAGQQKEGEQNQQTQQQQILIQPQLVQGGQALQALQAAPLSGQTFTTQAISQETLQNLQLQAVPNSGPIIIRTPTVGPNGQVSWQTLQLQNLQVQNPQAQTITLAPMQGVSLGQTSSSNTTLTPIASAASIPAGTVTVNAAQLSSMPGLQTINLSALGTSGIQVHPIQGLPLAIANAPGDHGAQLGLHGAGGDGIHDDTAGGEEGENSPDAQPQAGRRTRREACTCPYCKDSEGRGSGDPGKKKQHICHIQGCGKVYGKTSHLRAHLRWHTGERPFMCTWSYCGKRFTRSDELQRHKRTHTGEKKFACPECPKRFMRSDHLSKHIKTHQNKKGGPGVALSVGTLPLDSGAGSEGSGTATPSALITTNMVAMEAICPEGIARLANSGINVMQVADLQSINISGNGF
Method in brief: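 Read-out is reporter transcript level, measured by RT-PCR and fluorescent capillary electrophoresis after 24 h chemical treatment. System: transiently transfected HepG2 cells reporting endogenous transcription factor activity; gain or loss fitted against DMSO baseline.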

[13] = ATG_SREBP_CIS: Attagene CIS-FACTORIAL HepG2 Assay for human Sterol Regulatory Element Binding (SREBP) (AID 2282962); conditions: HepG2 Attagene cis-factorial SREBP reporter, mRNA; actives raise or lower the signal
Method in brief: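 HepG2 cells transiently transfected with multiplexed cis-promoter reporter units sensing endogenous transcription factors; reporter mRNA measured 24 h after dosing by RT-PCR, 6-FAM labeling, HpaI digestion and capillary electrophoresis. Bidirectional fit versus DMSO.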

[14] = biological target: Signal transducer and activator of transcription 3 (Homo sapiens) (UniProt P40763); assay: ATG_STAT3_CIS: Attagene CIS-FACTORIAL HepG2 Assay for human Signal Transducer and Activator of Transcription 3 (STAT3) (AID 2282963); conditions: HepG2, Attagene cis-factorial STAT3 reporter transcription; actives raise or lower the signal
Signal transducer and activator of transcription 3 (Homo sapiens), sequence (P40763 whole entry, looked up): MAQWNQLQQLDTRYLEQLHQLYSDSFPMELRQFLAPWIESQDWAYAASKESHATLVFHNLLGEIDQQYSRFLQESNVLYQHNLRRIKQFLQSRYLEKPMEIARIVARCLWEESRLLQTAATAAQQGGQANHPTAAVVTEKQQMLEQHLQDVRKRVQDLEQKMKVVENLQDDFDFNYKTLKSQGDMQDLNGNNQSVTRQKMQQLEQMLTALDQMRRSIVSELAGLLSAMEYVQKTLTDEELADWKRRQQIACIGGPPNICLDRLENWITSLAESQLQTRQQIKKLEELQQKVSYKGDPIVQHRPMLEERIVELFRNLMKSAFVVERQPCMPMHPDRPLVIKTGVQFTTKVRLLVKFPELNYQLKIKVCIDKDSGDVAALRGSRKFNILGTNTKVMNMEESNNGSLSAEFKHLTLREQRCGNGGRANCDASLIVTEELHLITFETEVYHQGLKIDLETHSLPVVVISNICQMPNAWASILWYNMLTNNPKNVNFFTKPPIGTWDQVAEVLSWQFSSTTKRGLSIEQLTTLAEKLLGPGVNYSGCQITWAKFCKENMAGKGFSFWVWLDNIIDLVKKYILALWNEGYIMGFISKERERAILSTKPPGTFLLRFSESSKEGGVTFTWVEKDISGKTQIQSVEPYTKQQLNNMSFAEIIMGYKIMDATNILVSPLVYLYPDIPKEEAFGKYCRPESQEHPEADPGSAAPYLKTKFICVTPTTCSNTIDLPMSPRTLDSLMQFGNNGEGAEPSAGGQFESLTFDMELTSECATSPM
Method in brief: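 HepG2 cells transiently transfected with multiple cis-element-driven reporter units report endogenous transcription factor activity. After 24 h compound exposure, reporter mRNA is measured by RT-PCR, 6-FAM labelling, HpaI digestion and capillary electrophoresis. Fitted bidirectionally versus DMSO.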

[15] = ATG_TA_CIS: Attagene CIS-FACTORIAL HepG2 Assay for human TA Basal Promoter (AID 2282964); conditions: HepG2 Attagene CIS-factorial TA basal promoter reporter; actives raise or lower the signal
Method in brief: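 Transfected HepG2, 24 h compound exposure; RNA → RT-PCR → FAM primer extension → HpaI cut → CE fluorescence. Gain/loss-of-signal fitted against DMSO negative control. Background-control readout.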

[16] = ATG_TCF_b_cat_CIS: Attagene CIS-FACTORIAL HepG2 Assay for human T-Cell-Factor with beta-catenin (TCF/b-cat) (AID 2282965); conditions: HepG2 TCF/beta-catenin cis-reporter transcription, actives raise or lower the signal
Method in brief: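 HepG2, transient MRTU transfection, cis-element-driven reporters (endogenous TFs). 24 h compound exposure. Readout: reporter mRNA by RT-PCR + 6-FAM primer extension, HpaI digest, capillary electrophoresis. Gain/loss fit vs DMSO baseline.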

[17] = biological target: Heat shock factor protein 1 (Homo sapiens) (UniProt Q00613); assay: ATG_HSE_CIS: Attagene CIS-FACTORIAL HepG2 Assay for human Heat Shock Transcription Factor 1 (HSE) (AID 2282953); conditions: HepG2 HSE cis-reporter, Attagene RNA transcription; actives raise or lower the signal
Heat shock factor protein 1 (Homo sapiens), sequence (Q00613 whole entry, looked up, the tested form may be a part): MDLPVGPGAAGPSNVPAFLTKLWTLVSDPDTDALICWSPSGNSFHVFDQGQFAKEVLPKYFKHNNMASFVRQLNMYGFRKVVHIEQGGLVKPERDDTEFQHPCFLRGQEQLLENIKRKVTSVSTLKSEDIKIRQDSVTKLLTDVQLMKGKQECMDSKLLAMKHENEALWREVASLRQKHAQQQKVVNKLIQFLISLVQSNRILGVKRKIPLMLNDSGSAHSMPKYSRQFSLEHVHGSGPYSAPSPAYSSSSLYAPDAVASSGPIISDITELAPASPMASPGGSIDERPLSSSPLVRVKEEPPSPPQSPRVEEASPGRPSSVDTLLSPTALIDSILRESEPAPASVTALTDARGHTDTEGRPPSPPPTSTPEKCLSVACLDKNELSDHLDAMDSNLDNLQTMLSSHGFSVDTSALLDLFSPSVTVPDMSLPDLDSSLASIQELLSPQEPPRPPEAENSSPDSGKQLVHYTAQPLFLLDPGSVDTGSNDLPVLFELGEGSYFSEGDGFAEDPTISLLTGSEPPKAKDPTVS
Method in brief: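 Read-out: fluorescence of reporter-specific RT-PCR fragments separated by capillary electrophoresis. HepG2 carrying transfected cis-element reporter units; 24 h dosing; activity fitted in both directions relative to DMSO baseline.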

[18] = ATG_PPRE_CIS: Attagene CIS-FACTORIAL HepG2 Assay for human Peroxisome Proliferator-activated Response Element (PPRE) (AID 2282958); conditions: HepG2 PPRE cis-element reporter, Attagene transcription factor profiling; actives raise or lower the signal
Method in brief: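 Endogenous PPRE-driven transcription is measured in HepG2 cells carrying transfected multi-reporter constructs. Reporter transcripts are quantified by RT-PCR, HpaI digestion and capillary electrophoresis 24 h after dosing. DMSO baseline, bidirectional fit.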

[19] = biological target: Hypoxia-inducible factor 1-alpha (Homo sapiens) (UniProt Q16665); assay: ATG_HIF1a_CIS: Attagene CIS-FACTORIAL HepG2 Assay for human Hypoxia Inducible Factor 1 (HIF1A) (AID 2282951); conditions: HepG2 Attagene cis-factorial HIF1a reporter transcription; actives raise or lower the signal
Hypoxia-inducible factor 1-alpha (Homo sapiens), sequence (Q16665 whole entry, looked up): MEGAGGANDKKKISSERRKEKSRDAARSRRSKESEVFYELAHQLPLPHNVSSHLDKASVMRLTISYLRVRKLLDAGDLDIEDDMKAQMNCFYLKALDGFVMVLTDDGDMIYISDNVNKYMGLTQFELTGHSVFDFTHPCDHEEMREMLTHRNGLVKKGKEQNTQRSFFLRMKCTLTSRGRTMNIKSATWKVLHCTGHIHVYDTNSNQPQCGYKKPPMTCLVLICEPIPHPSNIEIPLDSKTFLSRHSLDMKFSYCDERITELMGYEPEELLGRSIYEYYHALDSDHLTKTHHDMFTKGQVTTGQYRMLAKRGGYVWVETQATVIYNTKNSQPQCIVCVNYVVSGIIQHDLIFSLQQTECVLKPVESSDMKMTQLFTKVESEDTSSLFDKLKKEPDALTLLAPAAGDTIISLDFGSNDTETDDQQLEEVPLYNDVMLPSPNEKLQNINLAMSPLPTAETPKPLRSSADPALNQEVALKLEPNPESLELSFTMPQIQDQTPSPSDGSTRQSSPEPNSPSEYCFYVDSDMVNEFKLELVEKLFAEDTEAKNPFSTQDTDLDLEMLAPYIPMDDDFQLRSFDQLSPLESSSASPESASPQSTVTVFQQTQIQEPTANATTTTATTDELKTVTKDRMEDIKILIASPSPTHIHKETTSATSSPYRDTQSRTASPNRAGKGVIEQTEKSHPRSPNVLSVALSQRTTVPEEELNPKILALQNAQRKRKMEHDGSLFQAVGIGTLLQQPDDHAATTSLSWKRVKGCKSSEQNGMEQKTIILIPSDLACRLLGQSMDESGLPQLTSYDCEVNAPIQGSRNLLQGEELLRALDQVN
Method in brief: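 Activity is fitted in both directions relative to DMSO. Reporter transcripts are read by RT-PCR, fluorescent primer extension and capillary electrophoresis after 24 h chemical treatment. The cells are HepG2 carrying transiently transfected cis-element-driven reporter units responding to endogenous factors.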

Measured: AC50

CC1OC1C1CCC2(C)OC2C1 (stereo not drawn)
active: [9] 36.7 µM
not listed: [17] | [18] | [19]
inactive: all other assays above

CCCCCCCCCCCSCC(=O)O
active: [2] 74.1 µM | [5] 100 µM | [17] 159 µM | [6] 106 µM | [8] 100 µM | [18] 5.09 µM | [10] 51.6 µM | [12] 151 µM | [13] 25.1 µM | [15] 98 µM
inactive: [1] | [3] | [4] | [7] | [9] | [11] | [14] | [16]

Cc1ccc(C(C)c2ccc(C)c(C)c2)cc1C
active: [1] 24.8 µM | [19] 26.1 µM | [17] 100 µM | [6] 181 µM | [9] 3.88 µM | [12] 100 µM | [13] 147 µM
not listed: [3]
inactive: all other assays above

CN(C)c1ccc(C(=N)c2ccc(N(C)C)cc2)cc1
active: [2] 23 µM | [17] 29.4 µM | [6] 6.69 µM | [7] 7.5 µM | [8] 3.16 µM | [9] 5.82 µM | [10] 1.28 µM | [16] 9.76 µM
not listed: [19]
inactive: all other assays above

Cn1c([N+](=O)[O-])cnc1COC(N)=O
not listed: [19]
inactive: all other assays above

O=c1c2ccccc2oc2ccccc12
active: [9] 27.1 µM
not listed: [5] | [12] | [17] | [18] | [19]
inactive: all other assays above

C[C@]12CCC(=O)C=C1CC[C@@H]1[C@@H]2C(=O)C[C@@]2(C)[C@H]1CC[C@]2(O)C(=O)CO
active: [9] 39.5 µM
not listed: [16] | [18] | [19]
inactive: all other assays above
